Results on twelve compounds are retold here after PubChem BioAssay (NCATS).

The structures appear in SMILES notation. Inconclusive results are not listed. Active and inactive are the calls of the source. Calls come from the whole dose curve; as a rule, active = well fitted inhibition curve with a large enough effect; inconclusive = small, poorly fitted or top-dose-only effect; inactive = flat fitted curve, though single readings scatter.

Experiment in all cases: qHTS profiling for inhibitors of Plasmodium falciparum proliferation (AID 504749); note: nearly all actives have a fitted effect of over 60% in size
What all share (settings): P. falciparum in erythrocytes, SYBR Green DNA, 72 h; series mostly up to 28.7 µM
In general terms: In qHTS, concentration-response curves come from the screen itself.

For one assay, the system named is CP185. The procedure, abridged: (§1)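 Parasite proliferation within erythrocytes, 72 h exposure. Endpoint: SYBR Green I fluorescence after overnight lysis at room temperature. Controls: 0.29 uM artemisinin, DMSO.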
A further assay relates to CP191. Summed up: as §1
In the next assay the test system is CP192. The procedure, abridged: as §1
The next assay has as its system CP194. Summed up: as §1
For a further assay, the system named is CP201. Summed up: as §1
For a further assay, the system named is CP203. Summed up: as §1
The next assay deals with CP215. Summed up: as §1
The next assay concerns CP217. The procedure, abridged:
as §1

The test system of another assay is CP237. Summed up: as §1
The subject of the next assay is CP238. Summed up:
as §1

For the next assay, the system named is CP247. Summed up: as §1
Another assay deals with CP250. The procedure, abridged: as §1
Another assay concerns CP252. The procedure, abridged:
as §1

The subject of a further assay is CP256. The procedure, abridged:
as §1

For a further assay, the system named is CP260. Summed up: as §1
The subject of another assay is CP262. Summed up:
as §1

A further assay has as its system CP265. The procedure, abridged: as §1
The subject of another assay is CP266. The procedure, abridged:
as §1

The test system of the next assay is CP268. The procedure, abridged:
as §1

The next assay relates to CP211. Summed up:
as §1
Potency is the fitted concentration of half-maximal effect.

For `CCCCCCC(O)C/C=C/CCCCCCCC(=O)O` (stereo not drawn), the Potency entry in the assay with CP185, in the assay with CP191, with CP192, in the assay with CP194, in the assay with CP201 and in the assay with CP203 was “inactive” throughout. Moreover, the Potency entry with CP215, with CP217, in the assay with CP237, with CP238, in the assay on CP247 and with CP250 was “inactive” each time. Moreover, the Potency result in the assay with CP252, in the assay with CP256, in the assay with CP260, with CP262, in the assay with CP265 and in the assay on CP266 was “inactive” in each case. Further, in the assay with CP268, the Potency entry was “inactive”.

Turning to `O=C1C(=O)c2ncccc2-c2cccnc21`, the Potency with CP185 was 2.51 µM (active); with CP191, 3.16 µM (active); in the assay with CP192, 0.953 µM (active); in the assay with CP194, 1.35 µM (active); in the assay on CP201 it was 1.69 µM (active); in the assay on CP203, 1.69 µM (active). The Potency in the assay on CP211 is 1.07 µM (active); with CP215, 1.35 µM (active); with CP217 it was 1.26 µM (active); in the assay with CP237, 1 µM (active); in the assay with CP238, 1 µM (active); in the assay on CP247 it was 1.58 µM (active). The Potency with CP250 is 1.26 µM (active); in the assay with CP252 it was 2.51 µM (active); in the assay on CP256, 1 µM (active); in the assay with CP260 it was 0.891 µM (active); in the assay with CP262, 6.01 µM (active); in the assay on CP265 it was 0.891 µM (active). Further, the results for the Potency in the assay on CP266 and with CP268 were 0.849 µM (active) and 1.51 µM (active), respectively.

With `CC(C)(C)C(=O)OCOC(=O)[C@@H]1N2C(=O)[C@@H](N=CN3CCCCCC3)[C@H]2SC1(C)C`, the Potency entry with CP185, in the assay on CP191, in the assay with CP192, in the assay on CP194, with CP201 and in the assay with CP203 was “inactive” in each case. Besides, the Potency result in the assay with CP211, with CP215, with CP217, with CP237, with CP238 and in the assay with CP247 was “inactive” each time. Besides, the Potency result in the assay with CP250, with CP252, in the assay on CP256, in the assay with CP260, with CP262 and in the assay with CP265 was “inactive” throughout. The Potency result in the assay with CP266 and in the assay with CP268 was “inactive” throughout.

With `CCCCC/C=C\C/C=C\CCCCCCCC(=O)O`, the Potency entry in the assay on CP185, in the assay with CP191, in the assay with CP192, with CP194, with CP201 and in the assay with CP203 was “inactive” in each case. For the same compound, the Potency entry in the assay with CP211, with CP215, with CP217, in the assay with CP237, in the assay with CP238 and with CP247 was “inactive” in each case. The Potency entry in the assay on CP250, with CP252, in the assay with CP256, in the assay on CP260, in the assay on CP262 and in the assay on CP265 was “inactive” each time. The Potency entry in the assay with CP266 and with CP268 was “inactive” throughout.

With `COC(F)(F)C(Cl)Cl`, the Potency entry in the assay on CP185, in the assay with CP191, with CP192, in the assay with CP194, in the assay with CP201 and with CP203 was “inactive” throughout. The Potency result in the assay on CP211, in the assay with CP215, in the assay on CP217, in the assay with CP237, in the assay with CP238 and in the assay on CP247 was “inactive” each time. For the same compound, the Potency result with CP250, in the assay with CP252, in the assay with CP256, in the assay on CP260, with CP262 and with CP265 was “inactive” in each case. Also, the Potency result in the assay on CP266 and with CP268 was “inactive” each time.

Consider `CC(C)=O`, for which the Potency entry with CP185, in the assay on CP191, in the assay with CP192, with CP194, with CP201 and in the assay with CP203 was “inactive” each time. The Potency entry with CP211, in the assay with CP215, in the assay with CP217, in the assay on CP237, in the assay with CP238 and in the assay with CP247 was “inactive” in each case. Moreover, the Potency entry in the assay with CP250, in the assay on CP252, in the assay on CP260, in the assay on CP262 and in the assay on CP266 was “inactive” throughout.

`Cc1c(C)c2c(c(C)c1O)CC[C@@](C)(CCC[C@H](C)CCC[C@H](C)CCCC(C)C)O2`: the Potency entry with CP185, with CP191, in the assay on CP192, with CP194, with CP201 and with CP211 was “inactive” throughout. In addition, the Potency entry with CP215, in the assay on CP217, in the assay on CP237, in the assay with CP238, in the assay on CP247 and in the assay on CP250 was “inactive” throughout. The Potency entry in the assay on CP252, in the assay with CP256, in the assay on CP260, in the assay with CP262, in the assay on CP265 and in the assay with CP266 was “inactive” throughout. The Potency result with CP268 is “inactive”.

Take `CC[N+](C)(C)Cc1ccccc1Br`: the Potency entry in the assay on CP185, in the assay on CP191, in the assay with CP192, in the assay with CP194, in the assay with CP201 and in the assay with CP211 was “inactive” in each case. The Potency entry with CP215, in the assay with CP217, in the assay with CP237, in the assay with CP238, in the assay with CP247 and in the assay on CP250 was “inactive” throughout. Besides, the Potency result in the assay on CP252, in the assay with CP256, in the assay with CP260, with CP262, in the assay on CP265 and in the assay with CP266 was “inactive” each time. Besides, the Potency entry with CP268 was “inactive”.

Take `C[C@H]1C[C@H]2[C@@H]3CCC4=CC(=O)C=C[C@]4(C)[C@@]3(F)[C@@H](O)C[C@]2(C)[C@@]1(O)C(=O)CO`: the Potency result in the assay with CP185, in the assay on CP191, in the assay on CP192, in the assay with CP194, with CP201 and in the assay on CP211 was “inactive” in each case. For the same compound, the Potency entry with CP215, in the assay on CP217, with CP237, in the assay with CP238, in the assay with CP247 and in the assay on CP250 was “inactive” throughout. For the same compound, the Potency result with CP252, with CP256, in the assay with CP260, in the assay on CP262, in the assay on CP265 and in the assay with CP266 was “inactive” throughout. In the assay on CP268, the Potency entry was “inactive”.

As to `Cc1cn([C@H]2C[C@H](O)[C@@H](CO)O2)c(=O)[nH]c1=O`, the Potency result with CP185, in the assay with CP191, in the assay on CP192, in the assay on CP194, in the assay with CP201 and with CP211 was “inactive” throughout. The Potency result with CP215, in the assay on CP217, in the assay with CP237, in the assay on CP238, in the assay with CP247 and in the assay on CP250 was “inactive” in each case. The Potency entry with CP252, in the assay with CP256, in the assay on CP262, with CP265, in the assay with CP266 and in the assay with CP268 was “inactive” throughout.

In the case of `CCNC(=O)[C@@H]1CCCN1C(=O)[C@H](CCCN=C(N)N)NC(=O)[C@H](CC(C)C)NC(=O)[C@@H](Cc1c[nH]c2ccccc12)NC(=O)[C@H](Cc1ccc(O)cc1)NC(=O)[C@H](CO)NC(=O)[C@H](Cc1c[nH]c2ccccc12)NC(=O)[C@H](Cc1cnc[nH]1)NC(=O)[C@@H]1CCC(=O)N1`, the Potency in the assay on CP185 is 11.2 µM (active); with CP191, 7.94 µM (active); with CP192 it was 9.53 µM (active); in the assay with CP194, 7.57 µM (active); with CP201, 15.1 µM (active); with CP211, 6.75 µM (active). The Potency with CP215 is 13.5 µM (active); in the assay with CP217, 7.08 µM (active); in the assay on CP237 it was 3.55 µM (active); in the assay with CP238, 7.08 µM (active); in the assay with CP247, 7.08 µM (active); in the assay on CP250, 8.91 µM (active). Also, the Potency was 11.2 µM (active) in the assay with CP252; 12.6 µM (active) in the assay on CP256; 3.55 µM (active) in the assay on CP260; 7.94 µM (active) in the assay with CP265; 13.5 µM (active) with CP266; 8.49 µM (active) with CP268.

With `CO[C@H](C(=O)[C@@H](O)[C@@H](C)O)C1Cc2cc3cc(O[C@H]4C[C@@H](O[C@H]5C[C@@H](O)[C@H](O)[C@@H](C)O5)[C@@H](O)[C@@H](C)O4)c(C)c(O)c3c(O)c2C(=O)[C@H]1O[C@H]1C[C@@H](O[C@H]2C[C@@H](O[C@H]3C[C@](C)(O)[C@H](O)[C@@H](C)O3)[C@H](O)[C@@H](C)O2)[C@H](O)[C@@H](C)O1` (stereo partly drawn), the Potency is 0.199 µM (active) in the assay with CP185; 0.178 µM (active) in the assay with CP191; 2.13 µM (active) in the assay on CP192; 2.69 µM (active) with CP194; 2.13 µM (active) in the assay on CP201; 2.13 µM (active) with CP211. Besides, the Potency is 1.69 µM (active) with CP215; 0.224 µM (active) with CP217; 0.112 µM (active) in the assay with CP237; 0.178 µM (active) in the assay with CP238; 0.355 µM (active) in the assay on CP247; 0.199 µM (active) in the assay with CP250. Besides, the Potency in the assay on CP252 is 0.178 µM (active); in the assay on CP256 it was 0.251 µM (active); in the assay on CP260, 0.112 µM (active); in the assay with CP262 it was 1.69 µM (active); with CP265, 0.282 µM (active); in the assay on CP266 it was 1.69 µM (active). The Potency in the assay with CP268 was 1.35 µM (active).
